Sampled rows, rich in hits. Any-hit rate of the full collection: about 4.5%.
HDAC3 inh – blocks human histone deacetylase 3; O15379; recombinant HDAC3, fluorogenic peptide/trypsin coupled, fluorescence; inhibition, % at 8.3 µM; 320,000 tested, 0.15% active; AID 2718; in the data active = inhibition above about 26%, passing the limit was not always enough; inconclusive = no clear call, values can overlap the other calls
Efflux pump mplx – inhibitors of Candida antifungal efflux pumps expressed in yeast; S. cerevisiae Candida pump triplex, Nile Red efflux; 330,000 tested, 0.44% active; inhibition, % at 10 µM;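 active = plate passing quality check with inhibition over a set limit, or well fluorescence over plate mean plus 4 SD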;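 also: Nile Red retained in pooled yeast measured as flow cytometry median fluorescence; 0% = buffer negative control and 100% = Enniatin B positive control; higher means more Nile Red kept so more efflux inhibition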
ALR inh – inhibitors of human sulfhydryl oxidase ALR. purified ALR, DTT oxidation, H2O2 HRP-luminol luminescence. 290,000 tested, 3.8% active. AID 485317. inhibition, % (no concentration beside the values);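 active = mean replicate inhibition above about 79%, with every replicate also reaching it, limit read from the data; inconclusive = only one of the two criteria met; inactive = mean below limit and not every replicate reaching it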
Rce1 inhib – inhibitors of yeast Ras-converting enzyme. 290,000 tested, 0.27% active. AID 2563. Q03530. calls only. yeast membranes, quenched prenylated peptide cleavage fluorescence;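 active = fall in fluorescence gain of 50% or more versus controls, with final raw signal at or below 3038400; inconclusive = same 50% fall but final raw signal above 3038400; inactive = fall in fluorescence gain under 50%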;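 also: plate controls were neutral control wells for no effect and wells lacking membranes for full effect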
GRK2 inh – inhibitors of human GRK2 displacing RNA aptamer; bead flow cytometry, FAM-aptamer displacement from GRK2; AID 488847; P25098; inhibition of aptamer binding, % at 10 µM; 330,000 tested, 0.59% active;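 active = inhibition of aptamer binding above 40%, roughly 3 SD of noise, on plates passing a quality check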;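 also: median bead fluorescence of bound FAM aptamer so fluorescent compounds give negative values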
Target sequence (P25098 whole entry, looked up): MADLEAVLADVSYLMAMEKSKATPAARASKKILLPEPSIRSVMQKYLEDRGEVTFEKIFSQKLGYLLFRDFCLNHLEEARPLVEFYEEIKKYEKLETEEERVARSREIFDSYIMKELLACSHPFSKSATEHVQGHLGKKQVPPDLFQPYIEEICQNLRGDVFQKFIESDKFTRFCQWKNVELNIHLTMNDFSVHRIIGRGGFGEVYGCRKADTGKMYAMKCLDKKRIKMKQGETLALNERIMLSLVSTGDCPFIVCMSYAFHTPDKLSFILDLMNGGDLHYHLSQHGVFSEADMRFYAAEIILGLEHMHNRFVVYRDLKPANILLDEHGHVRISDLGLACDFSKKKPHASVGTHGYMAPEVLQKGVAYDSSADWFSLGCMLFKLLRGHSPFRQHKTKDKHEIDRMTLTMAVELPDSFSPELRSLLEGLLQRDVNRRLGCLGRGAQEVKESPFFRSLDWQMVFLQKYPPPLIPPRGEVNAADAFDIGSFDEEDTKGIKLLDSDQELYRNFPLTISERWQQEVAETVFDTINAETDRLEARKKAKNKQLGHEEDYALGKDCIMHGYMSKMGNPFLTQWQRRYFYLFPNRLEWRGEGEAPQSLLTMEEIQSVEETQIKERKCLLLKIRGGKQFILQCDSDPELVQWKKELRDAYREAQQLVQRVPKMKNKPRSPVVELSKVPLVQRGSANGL
Rtt109 HAT inh – C. albicans Rtt109 histone acetyltransferase inhibition | Q5AAJ8 | purified Rtt109/Vps75, ThioGlo CoA-SH fluorescence, 4 h | inhibition, % at 34.9 µM | 330,000 tested, 0.16% active;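 active = inhibition of at least 50% in every replicate; inconclusive = best replicate reaches 50% inhibition but some replicates fall short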
Starred values were filed as active, the others as inactive; i = inactive; ? = inconclusive; . = no result given; + = active, no number.

SMILES	HDAC3 inh	Efflux pump mplx	ALR inh	Rce1 inhib	GRK2 inh	Rtt109 HAT inh
CC(=O)Nc1ccc(/C=N/Nc2nc3ccccc3[nH]2)cc1	5.8	-0.2	.	.	0.0	1.5
CCC(NC(=O)Cc1c(C)c2ccc(OC)c(C)c2oc1=O)C(=O)NC(Cc1ccc(Cl)cc1)C(=O)O (stereo not drawn)	-47.9	-0.1	-3.8	i	4.0	10.3
COc1cc(NS(=O)(=O)c2ccc(NC(=O)COc3cccc(C)c3)cc2)nc(OC)n1	3.6	-0.1	98.3*	i	1.0	4.7
Cc1ccc(Cl)cc1N1CCN(C(=O)c2cn(C)c(=O)c3c2c2ccccc2n3C)CC1	-6.7	0.1	.	i	0.0	12.7
COc1cccc(CNC(=O)Cn2c(=O)c3cccn3c3ccccc32)c1	0.5	0.0	0.2	i	0.0	0.1
CCOC(=O)c1c(C)[nH]c(C)c1S(=O)(=O)N(C)CC(=O)N1CCN(c2ccc(OC)cc2)CC1	-0.5	-0.1	24.6	i	0.0	-1.2
Clc1ccc(CSc2nnc(-c3cccnc3)n2Cc2ccco2)c(Cl)c1	5.1	0.0	97.0*	i	0.0	8.2
CCOC(=O)C1=C(c2ccccc2)NC(=O)NC1c1ccc(N(C)C)cc1 (stereo not drawn)	1.3	0.1	99.0*	i	6.0	5.6
COc1ccc(C(=O)Nc2ccc(S(=O)(=O)Nc3cc(C)nc(C)n3)cc2)cc1	5.0	-0.2	-0.4	i	4.0	-0.9
O=C(c1cc(-c2ccc(O)cc2)on1)N1CCCC1	1.7	-0.1	99.0*	i	0.0	5.0
O=C(NCC(c1cccnc1)N1CCN(c2ccc(F)cc2)CC1)c1ccco1 (stereo not drawn)	0.1	-0.2	92.4*	i	0.0	2.4
O=C1NCCCc2c1oc1ccc(O)cc21	4.6	0.1	99.0*	i	2.0	-1.6
O=C(NCc1ccc2c(c1)OCO2)c1cc(-c2ccccc2Cl)on1	1.2	0.1	-7.1	i	0.0	-3.6
O=C(N/N=C/c1coc2ccccc2c1=O)c1cc(Br)c(O)c(Br)c1	46.2*	0.1	97.8*	i	5.0	-0.2
CCN(CC)c1ccc(/C=N/NC(=O)OC(C)(C)C)cc1	-7.5	0.0	99.0*	i	2.0	6.5
CC(=O)c1csc(COc2ccc(Cl)cc2)n1	0.6	0.0	1.6	i	2.0	-5.9
C/C(=N/NS(=O)(=O)c1ccc(Br)cc1)c1ccc(C)o1	2.3	2.2	98.0*	i	0.0	7.8
O=c1[nH]c(/C=C\c2cccc(F)c2)nc(O)c1[N+](=O)[O-]	-3.8	0.1	91.0*	i	1.0	-7.5
Cc1ccc(CNC(=O)N2CCN(S(=O)(=O)c3ccccc3)CC2)cc1	-4.9	0.0	4.2	i	0.0	-3.4
Cc1noc2c1C(c1ccc(N(C)C)cc1)C1=C(CC(C)(C)CC1=O)N2 (stereo not drawn)	1.1	0.0	98.4*	i	3.0	7.2
CCC(=O)N1CC2(CC(c3cccc(NC(=O)COc4ccc(Cl)cc4)c3)=NO2)C[C@@H]1C(N)=O (stereo partly drawn)	.	.	.	i	.	.
CC(C)c1ccc(NC(=O)c2ccc3c(c2)C(=O)N(Cc2cccnc2)C3=O)cc1	0.2	0.0	-0.1	i	0.0	-2.1
O=C(NC(Cc1ccccc1)C(=O)O)/C(=C/c1ccc([N+](=O)[O-])cc1)NC(=O)c1ccco1 (stereo not drawn)	7.8	0.1	.	i	2.0	-5.5
Cc1ccc(C(=O)NCCSCc2ccc(Cl)cc2Cl)cc1[N+](=O)[O-]	3.5	0.2	88.6*	i	1.0	0.0
CC1(C)CC(=O)C2=C(C1)Nc1ccccc1NC2c1ccc(F)cc1 (stereo not drawn)	-8.0	-0.1	99.4*	i	0.0	0.9
SMILES	HDAC3 inh	Efflux pump mplx	ALR inh	Rce1 inhib	GRK2 inh	Rtt109 HAT inh
COc1cc(-c2c(C#N)c(=O)[nH]c3c2c(C)nn3-c2ccccc2)ccc1O	6.3	0.0	99.0*	i	1.0	6.0
CCc1ccc(C(=O)/C=C/Nc2ccc(S(=O)(=O)Nc3onc(C)c3C)cc2)cc1	6.0	-0.2	97.3*	i	0.0	19.2
Cc1cc([N+](=O)[O-])nn1CCCC(=O)N1CCN(c2ccccc2)CC1	-5.8	-0.1	97.8*	i	2.0	0.1
CC1=CN(S(=O)(=O)c2ccc(C)cc2)C[C@@H]2c3ccccc3N(S(=O)(=O)c3ccc(C)cc3)[C@H]12	.	-0.1	.	.	0.0	0.3
C[C@H](CO)N1C[C@H](C)[C@@H](CN(C)C(=O)Nc2ccccc2)Oc2c(NC(=O)C3CCCCC3)cccc2C1=O	-4.5	-0.1	3.2	.	0.0	-0.1
CCN(CC)c1ccc2c(c1)CCCN2	1.3	0.0	96.5*	i	4.0	.
COc1ccc(CNC(=O)CSCc2ccccc2Cl)cc1	1.1	-0.6	98.1*	i	0.0	0.1
COc1cc(C(=O)Nc2ccc(C)cn2)ccc1OCC(=O)N1CCOCC1	-0.9	-0.3	17.8	.	0.0	-7.3
Cc1cc(C)c(C(=O)N2CCC(N3CCC(C(=O)NC(C)C)CC3)CC2)o1	-4.9	0.0	-5.3	i	0.0	25.8
O=S(=O)(C/C(=C/CO)S(=O)(=O)c1ccccc1)c1ccccc1	-3.0	0.2	98.6*	i	2.0	10.5
S=c1nc(-c2cccc(Cl)c2)[nH][nH]1	-1.8	0.2	92.4*	i	0.0	-14.9
O=C(COc1ccccc1[N+](=O)[O-])N1CCN(c2ccccn2)CC1	-3.8	0.1	4.6	i	0.0	-6.8
COc1cc(/C=C(\C#N)C(=O)N2CCOCC2)cc(Br)c1O	4.3	0.1	47.3	.	1.0	11.4
O=C(NCc1ccccc1)C1Nc2ccc(OC(F)(F)F)cc2C2C=CCC12 (stereo not drawn)	-3.7	0.1	4.8	i	0.0	13.9
Cc1ccc(NC(=O)CSc2nnc(CCC(=O)O)c(=O)[nH]2)cc1	2.2	0.0	98.4*	i	0.0	-1.5
c1csc(CNc2nc(-c3cccs3)nc3ccccc23)c1	-10.2	0.0	95.7*	i	1.0	0.3
COc1ccc(CNc2ccc3c(c2)nc(C)n3C)cc1	-5.1	-0.1	89.2*	i	0.0	6.5
COc1ccccc1C(C)NCC(=O)NC(=O)NCc1ccco1 (stereo not drawn)	1.8	-0.1	6.0	i	3.0	6.0
CCC(C)NC(=O)CC(NS(=O)(=O)c1ccc(NC(C)=O)cc1)C(C)C (stereo not drawn)	-1.6	-0.1	.	i	0.0	-2.2
Cc1cccc(Cc2c(C)nc3nc(SCC(=O)NCc4ccco4)nn3c2C)c1	-1.5	0.1	77.3*	i	11.0	-6.4
Cc1cc(C)n2cc(CSCc3ccco3)nc2n1	3.2	0.0	.	i	2.0	-12.6
C=CCOc1c(CNc2ccc3[nH]c(=O)[nH]c3c2)cccc1OC	0.5	0.0	98.8*	i	0.0	-3.5
COc1ccc(CCNC(=O)C(=O)NCC2OCCN2S(=O)(=O)c2ccc(OC)cc2)cc1 (stereo not drawn)	-0.6	-0.3	-0.6	i	0.0	-11.0
O=c1[nH][nH]c(=S)n1C1CCCCC1	32.1*	-0.1	22.5	i	1.0	.

Screening data deposited in PubChem BioAssay by several laboratories.
